The list is not random: actives were taken first. Their share in the collection is about 28%.
Mac1 fbg enh = CD11b/CD18-fibrinogen binding enhancement | K562 CD11b/CD18 adhesion to fibrinogen, ATPlite luminescence | P05107+P11215 | hit rate 0.07% among 93,000 | activation, % at 10 µM;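 active = 10 µM primary screen giving 50% or more activity, confirmed by 40% or more on retest at that dose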
CD11b adhes inh = CD11b/CD18-fibrinogen binding inhibition | P05107+P11215 | K562 CD11b/CD18 adhesion to fibrinogen, ATPlite luminescence; Mn2+ added to activate the integrin | inhibition, % at 10 µM | hit rate 0.54% among 93,000 | AID 1497;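 active = primary inhibition of 50% or more at 10 µM, then 40% or more on retest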
CYP2C9 inh = blocks human cytochrome P450 2C9; CYP2C9 Supersomes, luciferin-H conversion, luminescence; inhibition, % at 5 µM; hit rate 20% among 96,000;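 active = blocking of liver enzyme CYP2C9 beyond about 50% at 5 µM, limit read from the data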
Target sequence (P11712 whole entry, looked up): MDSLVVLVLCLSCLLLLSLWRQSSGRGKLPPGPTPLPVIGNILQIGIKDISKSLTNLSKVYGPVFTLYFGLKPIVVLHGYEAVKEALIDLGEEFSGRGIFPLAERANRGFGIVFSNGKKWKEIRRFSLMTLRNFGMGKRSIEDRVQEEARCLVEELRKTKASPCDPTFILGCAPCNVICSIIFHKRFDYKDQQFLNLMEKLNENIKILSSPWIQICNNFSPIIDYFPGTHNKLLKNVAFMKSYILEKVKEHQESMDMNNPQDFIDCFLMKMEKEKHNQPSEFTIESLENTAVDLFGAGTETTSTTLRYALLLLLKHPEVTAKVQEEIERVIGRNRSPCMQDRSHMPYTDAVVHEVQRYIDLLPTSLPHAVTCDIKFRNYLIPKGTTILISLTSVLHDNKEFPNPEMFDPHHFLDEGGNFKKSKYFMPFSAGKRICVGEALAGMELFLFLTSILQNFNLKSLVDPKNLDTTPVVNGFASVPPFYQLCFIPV
CYP2C19 inh = human CYP2C19 inhibition; hit rate 21% among 96,000; CYP2C19 Supersomes, luciferin-H EGE luminescence, 30 min; AID 778; P33261; inhibition, % at 5 µM;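 active = CYP2C19 inhibition above a set limit at 5 µM in the primary screen, cut at about 50% in these data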;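 also: plate controls were negative control wells for no effect and 2.5 mM tranylcypromine positive control for full effect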
CYP2C9 activ = increases human cytochrome P450 2C9 activity; P11712; recombinant CYP2C9, luciferin-H conversion, luminescence; stronger effect = higher value; factor 1 = untreated enzyme, 0 = blocked; activation factor at 5 µM; hit rate 1.4% among 96,000;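 active = activation factor of 2 or more for CYP2C9 at a 5 µM dose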;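 also: 0 = sulfaphenazole-blocked wells and 1 = vehicle-only wells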
CYP2C19 activ = cytochrome P450 2C19 (human) activation. AID 1025. activation factor at 5 µM. recombinant CYP2C19, luciferin-H EGE luminescence; stronger effect = higher value; 0 = fully inhibited enzyme, 1 = untreated enzyme. P33261. 96,000 tested, under 10 active;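 active = activation factor of at least 2 at 5 µM in the primary screen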;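 also: 0 = wells with 2.5 mM tranylcypromine and 1 = vehicle-only wells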
* marks the source's active call; other numbers are inactive results; / = no result given.

SMILES	Mac1 fbg enh	CD11b adhes inh	CYP2C9 inh	CYP2C19 inh	CYP2C9 activ	CYP2C19 activ
CC(=O)N(C(C)=O)c1c(C#N)c(C)n(-c2ccccc2)c1C(=O)c1ccccc1	6	-1	9	71*	0.9	0.3
CCOC(=O)C1=NNC2C(=O)N(C3CCCCC3)C(=O)C12 (stereo not given)	-1	3	8	25	0.9	0.8
CCCSc1nnc(NC(=O)Nc2ccc(F)cc2)s1	-9	98	29	15	0.7	0.9
CCn1c(Cc2ccccc2)nnc1SCC(=O)Nc1ccc2c(c1)OCCO2	/	/	58*	68*	0.4	0.3
COc1ccc(S(=O)(=O)Nc2nnc(C(C)C)s2)cc1	2	-10	35	-15	0.7	1.1
COc1cccc(-n2c(SCC(N)=O)nnc2-c2c[nH]c3ccccc23)c1	2	-8	31	89*	0.7	0.1
Cc1ccccc1-n1nnnc1SCC(N)=O	0	2	3	-4	1	1
C/C(N)=C(/C#N)C(=O)CSc1nnc(COc2cc(C)ccc2C)o1	/	/	9	0	0.9	1
Cc1nc(-c2ccccc2O)n(-c2ccccc2)n1	-2	14	68*	53*	0.3	0.5
O=C(O)C1C2C=CC3(CN(Cc4ccccn4)C(=O)C13)O2 (stereo not given)	/	/	-27	-30	1.3	1.3
CC(=O)NC1(C(F)(F)F)C(=O)N(Cc2ccccc2)C2=C1C(=O)CC(C)(C)C2 (stereo not given)	/	/	0	10	1	0.9
N#C/C(=C\c1cn[nH]c1-c1ccccc1)C(=O)NC1CCCCCC1	/	/	-98	-3	2*	1
C=CCSc1nc2ccccc2n1Cc1nnc(-c2cccs2)o1	4	3	53*	67*	0.5	0.3
Cc1c(C(=O)Nc2ccccc2)oc2c1C(=O)CC(C)(C)C2	-1	-17	29	-1	0.7	1
CSCC[C@@H](Nc1nc(-c2ccccc2)nc2c1oc1ccccc12)C(=O)O	4	8	64*	2	0.4	1
Cc1cc(NC(=O)NC(=O)c2ccc(F)cc2F)n[nH]1	/	/	-4	28	1	0.7
O=C(CN1CCc2ccccc2C1)NCc1ccco1	-4	5	35	93*	0.6	0.1
Cc1ccc(/C=C/c2nnc(-c3cccs3)o2)cc1	/	/	35	18	0.6	0.8
Cc1noc(C)c1C(=O)Nc1sc(C)c(-c2ccccc2)c1C#N	-9	72	76*	62*	0.2	0.4
COC(=O)c1ccc(N=C2S/C(=C\c3cc(C)n(-c4cccnc4)c3C)C(=O)N2C)cc1	9	-11	/	/	/	/
CCNc1nc(N)nc(Oc2ccc(OCc3ccccc3)nn2)n1	/	/	7	76*	0.9	0.2
Cc1ccccc1-c1noc(C23CC4CC(CC(C4)C2)C3)n1	-2	0	-1	0	1	1
COC(=O)c1ccc(C2C(C(=O)Nc3ccc(C)cc3C)=C(C)Nc3ncnn32)cc1 (stereo not given)	4	-1	25	62*	0.7	0.4
Nc1ccccc1OCCOCCOCCOc1ccccc1N	-2	-7	60*	75*	0.4	0.3
O=C(NCc1cccs1)C(NS(=O)(=O)c1cccc2nsnc12)c1ccccc1 (stereo not given)	/	/	55*	30	0.4	0.7
SMILES	Mac1 fbg enh	CD11b adhes inh	CYP2C9 inh	CYP2C19 inh	CYP2C9 activ	CYP2C19 activ
CCOC(=O)c1c(C)[nH]c(C(=O)COC(=O)C2CC(=O)N(Cc3ccccc3)C2)c1C (stereo not given)	1	12	42	42	0.6	0.6
O=C(COC(=O)CCc1nc2ccccc2s1)Nc1ccc(S(=O)(=O)N2CCOCC2)cc1	1	-6	75*	38	0.3	0.6
C=CCOC(=O)C1=C(C)NC(=O)NC1c1ccc(Cl)cc1 (stereo not given)	1	6	66*	100*	0.3	0
CC(C)Nc1nc2n(c(=O)n1)CCN2C(C)C	-3	1	-28	-22	1.3	1.2
CC(NC(=O)CN1C(=O)COc2ccccc21)c1ccccc1 (stereo not given)	-4	2	-116	89*	2.2*	0.1
CCc1ccc(N2C(=O)/C(=C/c3cccs3)N(CC(=O)OC)C2=S)cc1	/	/	42	22	0.6	0.8
Cc1cc(OCC[N+]2(C)CCCCC2)nc2ccccc12	-1	-5	1	4	1	1
Cc1cc(NC(=O)c2cc3ncc(Br)cn3n2)no1	-3	-6	17	-8	0.8	1.1
CCN(CC(=O)Nc1ccc2c(c1)OCCO2)c1nc(-c2cccnc2)nc2ccccc12	-1	3	56*	66*	0.4	0.3
O=C(NCc1ccco1)c1ccc(S(=O)(=O)c2cccc(S(=O)(=O)N3CCOCC3)c2)cc1	17	-12	47	51*	0.5	0.5
COc1ccc(NC(=O)C2CCCN2C(=O)NC2CCCCC2)cc1OC (stereo not given)	-3	-11	-9	8	1.1	0.9
NC(CC(=O)O)c1ccc(Br)cc1 (stereo not given)	-3	1	/	/	/	/
N#CCSc1nc2ccccc2c(=O)n1CCC(=O)NCCc1ccccc1	0	-6	9	14	0.9	0.9
COc1ccc(OC)c(-n2c(=O)c3ccccc3c3ccccc3c2=O)c1	11	1	/	/	/	/
O=C(Cn1cc(C(=O)C2CC2)c2ccccc21)NC1CCCC1	/	/	43	-2	0.6	1
Cn1c(NC(=O)C(C)(C)Oc2ccc(Cl)cc2)cc(=O)n(C)c1=O	1	-27	25	98*	0.8	0
CN1CCCc2cc3c(C(F)(F)F)cc(=O)oc3nc21	2	-5	10	14	0.9	0.9
C=CCC1(O)C(=O)N2C(=C1C(=O)N1CCOCC1)c1ccccc1CC2(C)C (stereo not given)	0	-17	11	5	0.9	0.9
COc1ccccc1CNn1c(-c2cccc(C)c2)nc2ccccc2c1=O	3	-14	86*	97*	0.1	0
Oc1c(Br)cc(C2N=C(c3ccccc3Cl)NO2)cc1Br (stereo not given)	/	/	24	26	0.8	0.7
CN(CCCNC(=O)C1CCN(S(=O)(=O)N2CCC3(CC2)OCCO3)CC1)Cc1ccccc1	1	-36	8	8	0.9	0.9
C=CCNC(=O)c1ccc(N(C)S(=O)(=O)c2ccc(OC)cc2)cc1	1	8	86*	73*	0.1	0.3
CC(=O)Nc1ccc(N2CCCCC2)c(C(=O)Nc2cccc(C)c2)c1	3	-3	57*	50*	0.4	0.5
COc1cc(/C=N/N2C(=O)c3ccccc3NC2(C)c2cccc([N+](=O)[O-])c2)cc(Br)c1O (stereo not given)	-6	28	92*	50*	0.1	0.5
O=C(CSc1nc2ccccc2s1)Nc1ccc(N2CCOCC2)c(Cl)c1	-6	99	/	/	/	/
